Laboratory results: PubChem BioAssay (EPA / NIEHS)
Activity calls are given as the source filed them. Rule for the calls: active = hit-call score of the fitted dose curve at least 0.9, where 1 is the maximum; inactive = score below 0.9.

Read-out: flavin-containing dimethylaniline monooxygenases 3 (FMO3), FMO3 (gene 2328)
Test: LTEA_HepaRG_FMO3: Life Technologies and Expression Analysis (LTEA) Assay for flavin-containing dimethylaniline monooxygenases 3 (FMO3) using HepaRG (AID 2283453);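 for AC50: FMO3 transcript by TaqMan qRT-PCR normalized to ACTB GAPDH and POLR2A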
Settings: mRNA level, 48 h; actives raise or lower the signal
Description: LTEA_HepaRG is a cell based, multiplexed-readout assay that uses HepaRG, a human liver cell line, with measurements taken at 48 hours after chemical dosing on a 96-well plate.LTEA_HepaRG_FMO3 is one of 102 assay component(s) measured in the LTEA HepaRG cell culture assay. It is a marker of NR mediated metabolism.Data from the assay component LTEA_HepaRG_FMO3 was analyzed into 1 endpoint. This assay endpoint, LTEA_HepaRG_FMO3, was analyzed with bidirectional fitting relative to DMSO as the negative control and baseline of activity. Using a type of inducible reporter, measures of mRNA induction for gain or loss-of-signal activity can be used to understand regulation of transcription factor activity. To generalize the intended target to other relatable targets, this assay endpoint is annotated to the oxidoreductase intended target family, where the subfamily is […].
A total of 1060 chemcials from the ToxCast library were tested in eight-point concentration-response experiments. Cell culture and cytotoxicity assays were conducted at Thermo Fisher Scientific's Custom Services facility (Madison, WI). A single lot of human HepaRG cells (Thermo Fisher Scientific, Frederick, MD) was used for the cell culture experiments. 96-well format collagen type I coated plates of human HepaRG cells were prepared using established methods. Briefly, cryopreserved HepaRG cells were thawed, plated at a density of approximately 100,000 cells/well in HepaRG Thaw, Plate, and General Purpose media (HPRG770, Thermo Fisher Scientific), and incubated for 48 hours. 0.5% DMSO was selected as vehicle control to balance the requisite need of DMSO in HepaRG cultures to maintain differentiation (for example, baseline metabolism, proportions of hepatocytes vs. cholangiocytes), while enabling further hepatic receptor pathway activation (for example, PXR and CAR) in response to chemical exposure. 48 hours after plating, the culture medium was replaced with HepaRG Serum-Free Incudtion Media. Cells were exposed to each test chemical in duplicate and maintained in CO2 incubators for another 48 hours. Chemical plates were thawed to room temperature and 200x concentrations of treatment groups were prepared. 8-point conentration-reponse curves were made with the highest exposure at 100 uM, followed by half-log dilutions, all in 0.5% DMSO. Each test plate contained variouse controls, induction positive controls (1mM phenobarbital), cytotoxicity positive controls ([…] aflatoxin B1), vehicle controls (0.5% DMSO), and total lysis controls (0.5% DMSO). Cell morphology images were taken using an Essen IncuCyte FLR automated microscope, with six 96-well plates imaged in about 24 minutes. Images were captured and exported and JPEG files. Spent culture media was transfered to black-well plates for the LDH assay, and remaining media was sorted at -80 C for later use. Cells were treated with RLT buffer and frozen until shipped for gene expression analysis. Total RNA was isolated from the cell suspension in 75 uL of Buffer RLT (Qiagen, Germantown, MD 20874) by Quintiles/Expression Analysis (Durham, NC) using a custom isolation procedure. Total RNA from each plate well was transferred to a preamplification plate. Fluidigm's 96.96 Dynamic ArrayTM (Fluidigm, Amsterdam, the Netherlands) technology was used for gene expression analyses by quantitative reverse transcription polymerase chain reaction (qRT-PCR, performed by Quintiles/Expression Analysis, Durham, NC)89. Standard TaqManTM Assays (Applied Biosystems/ThermoFisher Scientific, Foster City, CA) were used to assess the expression of 93 genes selected based on their selectivity and sensitivity to important hepatic receptors known to be modulated by environmental chemicals; importance in human hepatocyte functionality; and hepatotoxicity. […]

SMILES	outcome	AC50
CC(C)(C)c1ccccc1O	inactive	
CCCCCCCCCCCCc1cccc(S(=O)(=O)O)c1	inactive	
O=C(O)C1(c2ccc3c(c2)OC[C@H](Cc2ccc(-c4ccccc4)cc2)[C@H]3O)CCCC1		81.8 µM (active)
CN(C)C(=S)S	inactive	
Clc1cccc(Cl)c1	inactive	
Cc1cc(C)cc(C)c1	inactive	
O=C(N[C@H]1CN2CCC1CC2)c1ccc2c(c1)OCCO2	inactive	
OCCN(CCO)CCO	inactive	
COc1ccccc1N	inactive	
Clc1cccc(Cl)c1Cl	inactive	
Oc1c(Cl)cc(Cl)cc1Cl	inactive	
Oc1cc(Cl)c(Cl)cc1Cl	inactive	
N#Cc1cccnc1	inactive	
CC(C)O.CC(C)O.OCCN(CCO)CCO.OCCN(CCO)CCO.[Ti]	inactive	
